This is an account of results in PubChem BioAssay AID493191 (Broad Institute, 2011).

In all, about 1,300 compounds went through this assay and about 330 (25%) were called active. The rule behind the calls is not given here. These entries were drawn from the full list. Entries with a potency or affinity are not part of this list.

This test is described as follows: MALME3 melanoma cell viability loss, dose response, orthogonal assay for MITF inhibitor project, CellTiter-Glo, cherry-picked (AID 493191). The settings on record: CellTiter-Glo luminescence, 24 h; series mostly up to 35 µM.
With `CCOc1ccc(NC(=O)Nc2cccc(C(=O)O)c2)cc1`, the compound was called inactive.
With `O=C(Nc1nnc(Cc2ccccc2)s1)c1ccccc1` the entry was “inactive”; with `CN(C)c1ccc(-n2cccc2/C=C/[N+](=O)[O-])cc1`, “inactive”.
With `Cc1cc(Cl)ccc1NC(=O)c1ccc2c(c1)OCO2` the entry was “inactive”; with `Cc1ccc(OCC(=O)Nc2cccc(C)n2)c(C)c1`, “inactive”.
With `CCN1CCN(c2ccc(S(=O)(=O)N3CCOCC3)cc2NC(=O)/C=C/c2ccc([N+](=O)[O-])cc2)CC1` the entry was “inactive”; with `O=[N+]([O-])c1cc(S(=O)(=O)N2CCCCCC2)ccc1F`, “inactive”; with `COc1cccc(/C=C/C(=O)c2ccc3c(c2)OCCO3)c1OC`, “inactive”.
For `COc1ccc(/C=C/C(=O)NC(=S)N2CCN(c3ccccc3OC)CC2)cc1`, the call was inactive.
With `CN(C)CCNc1ccc2nnn3c4ccc(O)cc4c(=O)c1c23` the entry was “inactive”.
With `N=C1C(c2nc3ccccc3[nH]2)=C(O)CN1C1CCCCC1` the entry was “inactive”; with `COc1ccc(C(=O)NCCSc2ccccc2C)cc1`, “inactive”; with `COc1ccc(/C=C2\Sc3ccc(C(=O)NCCN4CCCCCC4)cc3N(C)C2=O)cc1`, “inactive”.
With `O=C(NCCSc1ccccc1)c1ccccc1F` the entry was “inactive”.
Regarding `CN(C)CCCNc1nc2sc3c(c2c(=O)n1CCc1ccccc1)CCCCC3`, the compound was classed as inactive.
For the compound `CC(C)(C)c1ccc(-c2cn(-c3ccc(Br)cc3)c3[n+]2CCCS3)cc1`, the outcome was inactive.
Take `OCc1ccc(N=Nc2ccccc2)cc1`: the outcome was inactive.
On to `CN(C)C1CCN(Cc2cc(COCc3ccccc3)c3cccnc3c2O)C1` (configuration not stated), for which the call was inactive.
For `Oc1c(CN2CCCC2)cc(COCc2ccccc2)c2cccnc12`, the result was inactive.
Turning to `COc1cccc(CNc2nc3ccccc3n2C)c1O`, the result was inactive.
With `COC(=O)c1c(NC(=O)c2nc3ccccc3s2)sc2c1CC(C)(C)NC2(C)C` the entry was “inactive”; with `CC(=O)Nc1ccc2c(c1)ncn2-c1ccccc1`, “inactive”.
With `O=C1c2ccccc2CN1c1ccccc1` the entry was “inactive”; with `O=C(NCc1csc(-c2cccs2)n1)C1CCC1`, “inactive”.
With `C/C(=N\NC(=O)C(C)Oc1ccc([N+](=O)[O-])cc1)c1ccccn1` (configuration not stated) the entry was “inactive”; with `CC(=O)N(C1CC(C)C(C#N)(C#N)C1(C#N)C#N)N(C)C` (configuration not stated), “inactive”.
Consider `COc1ccccc1N1C(=O)N(C(C)=O)C2C1Nc1ccccc1N2C` (configuration not stated), for which the compound was classed as inactive.
With `N#Cc1cnc2sc3ccccc3n2c1=N` the entry was “inactive”.
With `Cc1c(/C=C/C(=O)c2ccc(Cl)s2)cnn1C` the entry was “inactive”; with `Cc1c(C=O)c2cc(OCc3ccccc3)ccc2n1C`, “inactive”; with `N#C/C(=C\C=C\c1ccccc1[N+](=O)[O-])C(=O)NCc1ccccc1`, “inactive”.
With `N#C/C(=C\C=C\c1ccccc1[N+](=O)[O-])C(=O)NC1CCCCC1` the entry was “inactive”.
